Screening results as filed in PubChem BioAssay.
Most compounds without a hit are left out; they make up all but 4.1% or so of the library.
ssDAF-12 act – activates DAF-12 receptor from parasite S. stercoralis. HEK293 ssDAF-12/GRIP1 lit1-tk-luc reporter, luminescence; % of 3 µM dafachronic acid response. activation, % at 6.8 µM. 370,000 tested, 1% active;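 active means activation above the mean over all tested compounds plus 3 SD, cut at about 0.9% in these data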
PolyA inh – blocks polyadenylation in yeast reporter cells. activity score, % at 12 µM. AID 1875. S. cerevisiae SKY197-pL101 polyadenylation reporter, beta-gal luminescence; efflux-impaired pdr1/pdr3 knockout yeast; score 100 = 6 SD above DMSO. 300,000 tested, 0.02% active;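 active means lowest replicate activity score at least 50, where 100 means six control SD above control mean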;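 further: yeast exposed to compound for 9 h at 30 °C; higher score means more reporter readthrough which indicates perturbed polyadenylation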
DAX1 inh-1 – inhibitors of human orphan nuclear receptor DAX1 (NR0B1); P51843; 340,000 tested, 0.99% active; AID 504766; inhibition, % at 6.75 µM; HEK293 Gal4-DAX1 luciferase reporter, luminescence;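 active means inhibition above the mean over all tested compounds plus 3 SD, cut at about 4.2% in these data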;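 further: inhibition shows as a rise in luminescence from relieved DAX1 repression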
Target sequence (P51843 207-470 limits assumed): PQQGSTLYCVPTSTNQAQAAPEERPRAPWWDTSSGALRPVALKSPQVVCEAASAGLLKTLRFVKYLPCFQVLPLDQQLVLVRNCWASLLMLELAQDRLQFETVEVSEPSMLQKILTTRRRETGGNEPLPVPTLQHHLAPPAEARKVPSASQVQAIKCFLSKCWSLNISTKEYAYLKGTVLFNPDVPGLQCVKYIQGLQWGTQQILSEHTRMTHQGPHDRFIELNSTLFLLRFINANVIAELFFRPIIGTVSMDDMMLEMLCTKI
hcDAF12 agonist – activates DAF-12 receptor from parasite H. contortus; HEK293 hcDAF-12 lit1-tk-luc reporter, luminescence; 0% DMSO, 100% Δ7-dafachronic acid; activation, % at 6.8 µM; 370,000 tested, 1.4% active; AID 652067;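 active means activation above the mean of all tested compounds plus 3 SD, cut at about 5.5% in these data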
hgDAF12 agonist – hgDAF-12 agonism, primary luciferase screen; HEK293 GAL4-hgDAF12 UAS-luciferase reporter, agonist luminescence; normalized to butyrate control; activation, % at 6.8 µM; 370,000 tested, 1.8% active;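 active means activation above a cutoff set at the mean of all screened compounds plus 3 SD, cut at about 10% in these data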
DAX1 inh-2 – DAX1 (NR0B1) inhibition, primary screen; HEK293T StAR-luciferase reporter, SF-1/DAX-1 repression relief; inhibition, % at 6.8 µM; 370,000 tested, 1.1% active;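 active means inhibition above the mean over all tested compounds plus 3 SD, cut at about 3.6% in these data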;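 further: higher inhibition means more luminescence from relief of DAX-1 repression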
hgDAF12 ag – confirmation of H. glycines DAF-12 agonists | 3,300 tested, 80% active | shares compounds with hgDAF12 agonist | activation, % at 6.8 µM | AID 743050 | HEK293 GAL4-hgDAF12 luciferase reporter, agonist mode; percent of butyrate response;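 active means mean activation over triplicate wells above the hit cutoff derived from the earlier primary screen, cut at about 11% in these data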
LXRb DAF12 ctr – counter-screen for DAF-12 agonists: agonists of human LXR-beta; shares compounds with hgDAF12 agonist; HEK293 Gal4-LXR luciferase reporter, 24 h; activation, % at 6.8 µM; 3,300 tested, under 10 active;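 active means mean activation of the triplicate above a set limit carried over from the primary screen, none filed active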
Large screens that a line does not name were inactive (follow-up assays come after a bar, where shown).

COC(=O)CCc1sc(Nc2ccccc2)nc1-c1ccc(OC)cc1	hgDAF12 agonist 14 | hgDAF12 ag 13 | LXRb DAF12 ctr inactive
O=C(/C=C/c1cccc(F)c1)Nc1nccs1	hgDAF12 agonist 15 | hgDAF12 ag 15 | LXRb DAF12 ctr inactive
Cc1c(Cl)cccc1NC(=O)c1ccco1	none
COc1ccc(C(O)c2nc(-c3cnc4ccccc4c3)cs2)cc1 (centres undefined)	none (no result: PolyA inh, DAX1 inh-1)
c1ccc(CCSc2nccn2-c2ccccc2)cc1	hcDAF12 agonist 5.8, hgDAF12 agonist 14 | hgDAF12 ag 14 | LXRb DAF12 ctr inactive
CC(=O)N1CCc2cc(N=NC3=C(O)CCCC3=O)ccc21	hgDAF12 agonist 15 | hgDAF12 ag 16 | LXRb DAF12 ctr inactive
CC1CCc2c(C(=O)Nc3ccccn3)csc2C1 (centres undefined)	hgDAF12 agonist 17 | hgDAF12 ag 12 | LXRb DAF12 ctr inactive
C/C(=N/NC(=O)c1ccoc1C)c1ccc(NC(=O)c2ccncc2)cc1	ssDAF-12 act 1.3, hcDAF12 agonist 6.4, hgDAF12 agonist 17.4, DAX1 inh-2 3.8 | hgDAF12 ag inactive | LXRb DAF12 ctr inactive
Cn1c(-c2ccc(Br)o2)nc2ccccc21	ssDAF-12 act 1.0, hcDAF12 agonist 5.8, hgDAF12 agonist 15.2, DAX1 inh-2 3.7 | hgDAF12 ag 14.8 | LXRb DAF12 ctr inactive
O=C(O[C@H]1CC[C@@]23CCCN2C(=O)CCC[C@H]3C1)N1CCCC1	none (no result: PolyA inh, DAX1 inh-1, DAX1 inh-2)
O=C(C1CCN(c2ncnc3c2sc2cccc(F)c23)CC1)N1CCN(Cc2ccccc2)CC1	none (no result: PolyA inh, DAX1 inh-1)
CCSc1nc2ccccc2c(=O)n1CCc1ccc(OC)c(OC)c1	none
COC(=O)C1=C(C)N(Cc2ccccc2C(F)(F)F)C(=NCc2ccc(OC)cc2)NC1c1ccc(F)cc1 (centres undefined)	none (no result: PolyA inh, DAX1 inh-1)
Cn1nnc(NCc2cc(Br)ccc2OCc2ccccc2F)n1	hgDAF12 agonist 17.5 | hgDAF12 ag inactive | LXRb DAF12 ctr inactive
Cc1nn(Cc2ccccc2Cl)c(Cl)c1C(=O)NCCc1ccccc1	hgDAF12 agonist 17, DAX1 inh-2 4.0 | hgDAF12 ag 15 | LXRb DAF12 ctr inactive
CCC(C)NC(=O)Cn1c(COc2ccc(Cl)cc2Cl)nc2ccccc21 (centres undefined)	hgDAF12 agonist 16.1 | hgDAF12 ag 16.8 | LXRb DAF12 ctr inactive
O=C(N[C@@H](Cc1cccnc1)C(=O)N1CCC[C@H]1C(=O)NCCc1ccccc1Cl)C1CC1	none (no result: PolyA inh, DAX1 inh-1)
Cc1cc(-c2nc3cccnc3s2)ccc1NS(=O)(=O)c1cccs1	hcDAF12 agonist 6.5, hgDAF12 agonist 14, DAX1 inh-2 4.4 | hgDAF12 ag 13 | LXRb DAF12 ctr inactive
CCOC(=O)C(=O)Nc1ccc2c(c1)OCO2	none
Cc1ccc2[nH]c(O)c(N=Nc3ccccc3[N+](=O)[O-])c2c1	none (no result: PolyA inh)
CCCn1cnc2cc(NC(=O)c3cccs3)ccc21	hgDAF12 agonist 13 | hgDAF12 ag inactive | LXRb DAF12 ctr inactive
CC(C)(C)c1ccc(/C=C/C(=O)Nc2cccnc2)cc1	hgDAF12 agonist 16 | hgDAF12 ag 14 | LXRb DAF12 ctr inactive
Cc1ccc(NC(=O)Cn2nnc3ccccc32)cc1	none (no result: DAX1 inh-1)
COc1ccc2nc(SCc3cccc(C)c3)nc(C)c2c1	hgDAF12 agonist 15 | hgDAF12 ag 14 | LXRb DAF12 ctr inactive
COc1ccc(/C=N/Nc2nccnc2Cl)c(OC)c1	hgDAF12 agonist 20.8 | hgDAF12 ag 12.8 | LXRb DAF12 ctr inactive
CC(=O)Oc1ccc(-c2csc(Nc3ccccn3)n2)cc1	hgDAF12 agonist 16, DAX1 inh-2 3.9 (no result: PolyA inh) | hgDAF12 ag 14 | LXRb DAF12 ctr inactive
COC(=O)N1C[C@H](OCc2ccccc2)[C@H]2C[C@@H]1c1ccccc1O2	none (no result: PolyA inh, DAX1 inh-1)
Clc1cccc(CNc2ccn3nc(-c4cccc(Cl)c4)cc3n2)c1	hgDAF12 agonist 13.4 (no result: PolyA inh, DAX1 inh-1) | hgDAF12 ag inactive | LXRb DAF12 ctr inactive
Cc1cc(C(=O)CSc2nnnn2C)c(C)n1CCc1ccc(F)cc1	none
CC(=O)Cn1cnc2c(cnn2-c2ccc(C)c(C)c2)c1=O	hgDAF12 agonist 15.3 | hgDAF12 ag 12.3 | LXRb DAF12 ctr inactive
O=C(CN1CCCCCCC1)N/N=C/c1ccccc1F	none
